PubChem BioAssay (EPA / NIEHS)
Records with an inconclusive call do not appear. Calls of active or inactive are those of the source. The calls were made as follows, unless noted: active = hit-call score of the fitted dose curve at least 0.9, where 1 is the maximum; inconclusive = response in the unintended direction; inactive = score below 0.9.

What was measured:
[1] = molecular target: Estrogen receptor beta (Homo sapiens) (UniProt Q92731); test: OT_ER_ERbERb_1440: Odyssey Thera (OT) 24-hour HEK293T Protein-Complementation Assay for Estrogen Receptor-beta/-beta Homodimer (AID 2283380);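 also: fluorescence gain from ER beta LBD homodimer complementation read by laser scanning cytometry; scored as signal increase over DMSO baseline for both agonists and antagonists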
Method in brief: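 HEK293T cells stably expressing human ER-beta LBD (aa 310-547) PCA homodimer pair, dosed 24 h; formaldehyde-fixed, Draq5-stained. Readout: increase in nuclear (agonist) or nuclear plus cytoplasmic (antagonist) fluorescence intensity versus DMSO, gain-of-signal fitting.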

[2] = molecular target: Estrogen receptor (Homo sapiens) (UniProt P03372); test: OT_ERa_GFPERaERE_0480: Odyssey Thera (OT) 8-hour HeLa Transcription Induction Assay for Estrogen Receptor (AID 2283381; active = hit-call score of the fitted dose curve at least 0.9, where 1 is the maximum; inactive = score below 0.9)
Method in brief: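 Cells (HeLa) receive compound; after 8 h, reporter fluorescence is imaged and quantified by high-content analysis. Gain-of-signal relative to DMSO gives the endpoint.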

[3] = molecular target: Retinoic acid receptor RXR-alpha (Homo sapiens) (UniProt P19793); test: OT_NURR1_NURR1RXRa_0480: Odyssey Thera (OT) 8-hour HEK293T Protein Complementation Assay for Nurr1/retinoid X receptor (RXR) (AID 2283385)
Method in brief: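 Compounds are applied to HEK293T cells carrying Nurr1 and RXRα linked to reporter fragments. After 8 h, fluorescence intensity reports heterodimer formation, with DMSO as baseline.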

[4] = molecular target: Peroxisome proliferator-activated receptor gamma (Homo sapiens) (UniProt P37231); test: OT_PPARg_PPARgSRC1_0480: Odyssey Thera (OT) 8-hour Protein-Complementation Assay for Peroxisome Proliferator-activated Receptor Gamma / SRC-1 Co-activator (AID 2283387);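 also: nuclear to cytoplasmic split Venus YFP fluorescence ratio reporting PPARg SRC-1 interaction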
Method in brief: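 Read-out: 488 nm N/C fluorescence ratio from complemented Venus YFP fragments, ≥350 cells per image, gain-of-signal fitted against DMSO baseline. Fusions of PPARg/SRC-1 with IFP1/IFP2 expressed transiently in HEK293T; compounds applied 8 h.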

[5] = molecular target: Peroxisome proliferator-activated receptor gamma (Homo sapiens) (UniProt P37231); test: OT_PPARg_PPARgSRC1_1440: Odyssey Thera (OT) 24-hour Protein-Complementation Assay for Peroxisome Proliferator-activated Receptor Gamma/ SRC-1 Co-activator (AID 2283388);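 also: nuclear to cytoplasmic ratio of reconstituted Venus YFP fluorescence in fixed imaged cells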
Method in brief: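 Cells carrying the PPARg/SRC-1 fragment-complementation reporter receive compound for 24 hours, are fixed and counterstained with Draq5, then imaged. Increased nuclear relative to cytoplasmic YFP fluorescence above DMSO baseline indicates binding activity.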

[6] = CEETOX_H295R_11DCORT: CeeTox H295R High-throughput Steroidogenesis Assay for 11-Deoxycortisol (11DCORT) (AID 2283432; active = hit-call score of the fitted dose curve at least 0.9, where 1 is the maximum; inactive = score below 0.9;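 as to AC50: 11-deoxycortisol secreted into the medium measured by LC-MS/MS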); conditions: actives raise or lower the signal
Method in brief: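 H295R cells; 10 uM forskolin prestim 48 h; compound in 0.1% DMSO 48 h; media extracted with MTBE; 11-deoxycortisol by LC-MS/MS, 7-point standard curve; gain/loss vs DMSO baseline; viability by MTT in same wells.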

[7] = CEETOX_H295R_OHPREG: CeeTox H295R High-throughput Steroidogenesis Assay for OH-Pregnenolone (OHPREG) (AID 2283434; active = hit-call score of the fitted dose curve at least 0.9, where 1 is the maximum; inactive = score below 0.9); conditions: actives raise or lower the signal
Method in brief: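 Human adrenal H295R cells were prestimulated 48 h with 10 uM forskolin, then exposed 48 h to chemical in 0.1% DMSO. Medium 17alpha-hydroxypregnenolone was quantified by HPLC-MS/MS after MTBE extraction; bidirectional fitting versus DMSO baseline.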

[8] = CEETOX_H295R_CORTIC: CeeTox H295R High-throughput Steroidogenesis Assay for Corticosterone (CORTIC) (AID 2283437; active = hit-call score of the fitted dose curve at least 0.9, where 1 is the maximum; inactive = score below 0.9;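 also: corticosterone secreted into medium quantified by mass spectrometry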); conditions: actives raise or lower the signal
Method in brief: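 H295R cells were prestimulated 48 h with 10 uM forskolin, then exposed 48 h to test chemical in 0.1% DMSO. Medium corticosterone was MTBE-extracted and quantified by HPLC-MS/MS; bidirectional fit versus DMSO baseline.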

[9] = CEETOX_H295R_CORTISOL: CeeTox H295R High-throughput Steroidogenesis Assay for Cortisol (AID 2283438; active = hit-call score of the fitted dose curve at least 0.9, where 1 is the maximum; inactive = score below 0.9;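 also: cortisol secreted into medium quantified by LC-MS/MS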); conditions: actives raise or lower the signal
Method in brief: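 Human adrenocortical H295R cells (passage ≤10) received test chemicals for 48 h after forskolin priming. Secreted cortisol was measured by LC-MS/MS.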

[10] = CEETOX_H295R_DOC: CeeTox H295R High-throughput Steroidogenesis Assay for DOC (AID 2283439; active = hit-call score of the fitted dose curve at least 0.9, where 1 is the maximum; inactive = score below 0.9); conditions: actives raise or lower the signal
Method in brief: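 Secreted DOC was quantified from H295R media by HPLC-MS/MS after 48 h chemical exposure following 48 h forskolin (10 uM) prestimulation. Values were fitted in both directions relative to DMSO, the negative control and baseline.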

[11] = CEETOX_H295R_ESTRADIOL: CeeTox H295R High-throughput Steroidogenesis Assay for Estradiol (AID 2283440; active = hit-call score of the fitted dose curve at least 0.9, where 1 is the maximum; inactive = score below 0.9;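 also: estradiol secreted into medium quantified by LC-MS/MS after dansyl derivatisation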); conditions: actives raise or lower the signal
Method in brief: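 Readout is estradiol in conditioned medium, quantified by reverse-phase HPLC-MS/MS against a 7-point standard curve. Cells: H295R, forskolin-stimulated, then dosed 48 h in 0.1% DMSO; activity fitted in both directions relative to DMSO.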

[12] = CEETOX_H295R_ESTRONE: CeeTox H295R High-throughput Steroidogenesis Assay for Estrone (AID 2283441; active = hit-call score of the fitted dose curve at least 0.9, where 1 is the maximum; inactive = score below 0.9;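 also: estrone secreted into medium measured by LC-MS/MS after dansyl derivatization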); conditions: actives raise or lower the signal
Method in brief: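 H295R cells; 48 h forskolin (10 uM) prestimulation; 48 h compound exposure, 0.1% DMSO final. Medium estrone: MTBE extraction, dansyl derivatization, HPLC-MS/MS. Bidirectional fit vs DMSO.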

[13] = molecular target: Agonist Androgen Response Element (ARE), AR (gene 367) (UniProt P10275); test: OT_AR_ARELUC_AG_1440: Odyssey Thera (OT) 24-hour CHO-K1 Luciferase Assay for Agonist Androgen Response Element (ARE) (AID 2283379)
Method in brief: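 Seed CHO-K1 cells; dose compounds for 24 h; add D-luciferin plus ATP in PBS; read luminescence. Signal increase relative to vehicle defines agonist activity, with at least 3 replicate wells per sample.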

[14] = molecular target: Bile acid receptor (Homo sapiens) (UniProt Q96RI1); test: OT_FXR_FXRSRC1_0480: Odyssey Thera (OT) 8-hour HEK293T Protein-Complementation Assay for Farnesoid X receptor/SRC-1 Co-activator (AID 2283383)
Method in brief: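 Co-activator recruitment to FXR was measured in living HEK293T cells, where interaction of the two fused partners restored an active fluorescent reporter. Signal gain after 8 h treatment was referenced to DMSO.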

[15] = molecular target: Retinoic acid receptor RXR-alpha (Homo sapiens) (UniProt P19793); test: OT_NURR1_NURR1RXRa_1440: Odyssey Thera (OT) 24-hour HEK293T Protein Complementation Assay for Nurr1/retinoid X receptor (RXR) (AID 2283386)
Method in brief: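 Measured as fluorescence from a reconstituted split reporter, this 24 h HEK293T complementation assay scores compound-induced gain of Nurr1/RXRα association relative to DMSO.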

[16] = molecular target: Bile acid receptor (Homo sapiens) (UniProt Q96RI1); test: OT_FXR_FXRSRC1_1440: Odyssey Thera (OT) 24-hour HEK293T Protein-Complementation Assay for Farnesoid X receptor/SRC-1 Co-activator (AID 2283384)
Method in brief: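 Cell-based binding reporter: interaction of FXR with SRC-1 brings reporter fragments together, giving a fluorescence signal read 24 h after dosing of HEK293T cells.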

[17] = read-out: Tumor necrosis factor receptor superfamily member 6 (Homo sapiens) (UniProt P25445); test: LTEA_HepaRG_FAS: Life Technologies and Expression Analysis (LTEA) Assay for Fas cell surface death receptor (FAS) using HepaRG (AID 2283447; active = hit-call score of the fitted dose curve at least 0.9, where 1 is the maximum; inactive = score below 0.9); conditions: mRNA level, 48 h; actives raise or lower the signal
Method in brief: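 Differentiated human HepaRG cells, pre-cultured 48 h, were exposed in duplicate for 48 h to 8-point half-log concentrations (top 100 uM, 0.5% DMSO) in serum-free induction medium; FAS mRNA measured by qRT-PCR, normalized to ACTB/GAPDH/POLR2A, bidirectional fit versus DMSO.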

[18] = read-out: Fatty acid synthase (Homo sapiens) (UniProt P49327); test: LTEA_HepaRG_FASN: Life Technologies and Expression Analysis (LTEA) Assay for Fatty Acid Synthase (FASN) using HepaRG (AID 2283448; active = hit-call score of the fitted dose curve at least 0.9, where 1 is the maximum; inactive = score below 0.9); conditions: mRNA level, 48 h; actives raise or lower the signal
Method in brief: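 Transcript-level assay: HepaRG liver cells are treated for 48 h across an eight-point range topping at 100 uM, and FASN mRNA, normalized to three housekeeping genes, is compared with DMSO controls in both directions.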

[19] = read-out: Cyclin D2 (CCND2), CCND2 (gene 894); test: LTEA_HepaRG_CCND2: Life Technologies and Expression Analysis (LTEA) Assay for Cyclin D2 (CCND2) using HepaRG (AID 2283449; active = hit-call score of the fitted dose curve at least 0.9, where 1 is the maximum; inactive = score below 0.9;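 also: CCND2 transcript measured by TaqMan qRT-PCR and normalised to three housekeeping genes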); conditions: mRNA level, 48 h; actives raise or lower the signal
Method in brief: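 Differentiated human HepaRG cells were exposed for 48 h in serum-free induction medium to eight half-log concentrations topping at 100 uM (0.5% DMSO vehicle). CCND2 mRNA was quantified by TaqMan qRT-PCR, normalised to ACTB, GAPDH and POLR2A, and fitted bidirectionally against DMSO.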

Measured: AC50

Estrogen receptor (Homo sapiens), sequence (P03372 whole entry, looked up): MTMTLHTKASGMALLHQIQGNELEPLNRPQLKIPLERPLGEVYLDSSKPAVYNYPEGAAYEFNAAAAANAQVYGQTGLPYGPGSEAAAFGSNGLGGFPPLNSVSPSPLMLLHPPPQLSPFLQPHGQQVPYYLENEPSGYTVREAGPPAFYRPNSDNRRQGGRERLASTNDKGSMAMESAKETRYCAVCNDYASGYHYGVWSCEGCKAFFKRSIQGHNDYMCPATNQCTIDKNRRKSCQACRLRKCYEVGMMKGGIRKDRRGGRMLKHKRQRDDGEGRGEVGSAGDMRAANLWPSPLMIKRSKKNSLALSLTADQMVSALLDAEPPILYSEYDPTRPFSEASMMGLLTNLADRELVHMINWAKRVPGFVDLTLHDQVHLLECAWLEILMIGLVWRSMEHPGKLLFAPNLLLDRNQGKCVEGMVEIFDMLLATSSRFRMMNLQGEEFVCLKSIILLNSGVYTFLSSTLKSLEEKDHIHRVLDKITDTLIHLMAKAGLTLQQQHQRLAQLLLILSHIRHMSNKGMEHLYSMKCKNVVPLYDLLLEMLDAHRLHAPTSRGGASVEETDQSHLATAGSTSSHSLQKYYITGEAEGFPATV
Estrogen receptor beta (Homo sapiens), sequence (Q92731 whole entry, looked up, the tested form may be a part): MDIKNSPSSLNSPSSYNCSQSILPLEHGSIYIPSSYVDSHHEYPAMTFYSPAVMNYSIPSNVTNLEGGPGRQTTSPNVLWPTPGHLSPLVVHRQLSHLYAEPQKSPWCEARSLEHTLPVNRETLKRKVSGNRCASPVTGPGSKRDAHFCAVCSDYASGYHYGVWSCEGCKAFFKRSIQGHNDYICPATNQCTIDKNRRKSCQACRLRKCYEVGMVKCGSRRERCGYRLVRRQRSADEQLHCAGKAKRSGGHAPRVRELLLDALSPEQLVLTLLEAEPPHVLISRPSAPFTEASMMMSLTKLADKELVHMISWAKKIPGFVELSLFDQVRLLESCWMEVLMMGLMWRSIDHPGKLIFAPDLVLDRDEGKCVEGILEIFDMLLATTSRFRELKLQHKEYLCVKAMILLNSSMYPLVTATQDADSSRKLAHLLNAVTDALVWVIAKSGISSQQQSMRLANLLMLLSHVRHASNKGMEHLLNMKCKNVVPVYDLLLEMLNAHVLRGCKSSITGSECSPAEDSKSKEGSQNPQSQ
Bile acid receptor (Homo sapiens), sequence (Q96RI1 whole entry, looked up, the tested form may be a part): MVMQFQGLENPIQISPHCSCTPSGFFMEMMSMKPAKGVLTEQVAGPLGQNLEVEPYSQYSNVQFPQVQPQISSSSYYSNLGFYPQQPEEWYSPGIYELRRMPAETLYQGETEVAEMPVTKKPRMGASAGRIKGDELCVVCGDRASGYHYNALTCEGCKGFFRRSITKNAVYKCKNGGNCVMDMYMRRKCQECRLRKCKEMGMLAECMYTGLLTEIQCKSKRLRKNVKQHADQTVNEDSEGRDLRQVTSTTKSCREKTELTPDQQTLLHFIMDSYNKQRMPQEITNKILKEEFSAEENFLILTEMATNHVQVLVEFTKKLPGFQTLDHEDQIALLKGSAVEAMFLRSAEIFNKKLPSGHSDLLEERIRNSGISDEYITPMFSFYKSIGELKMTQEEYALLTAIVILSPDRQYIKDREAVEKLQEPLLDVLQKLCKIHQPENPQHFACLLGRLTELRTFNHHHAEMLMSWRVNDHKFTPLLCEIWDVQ
Retinoic acid receptor RXR-alpha (Homo sapiens), sequence (P19793 whole entry, looked up, the tested form may be a part): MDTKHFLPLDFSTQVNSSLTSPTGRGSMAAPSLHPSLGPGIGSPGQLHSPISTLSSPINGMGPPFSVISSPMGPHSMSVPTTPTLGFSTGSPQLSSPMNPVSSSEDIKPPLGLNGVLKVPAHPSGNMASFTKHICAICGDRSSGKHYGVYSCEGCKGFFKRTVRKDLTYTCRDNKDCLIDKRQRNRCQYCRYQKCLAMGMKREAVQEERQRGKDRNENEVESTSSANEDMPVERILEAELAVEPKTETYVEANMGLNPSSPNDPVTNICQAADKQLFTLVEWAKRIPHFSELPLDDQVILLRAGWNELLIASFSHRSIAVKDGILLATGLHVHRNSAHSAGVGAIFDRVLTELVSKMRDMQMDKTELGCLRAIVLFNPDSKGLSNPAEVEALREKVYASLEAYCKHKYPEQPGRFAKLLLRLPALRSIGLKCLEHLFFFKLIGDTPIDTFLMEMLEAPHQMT
Peroxisome proliferator-activated receptor gamma (Homo sapiens), sequence (P37231 whole entry, looked up, the tested form may be a part): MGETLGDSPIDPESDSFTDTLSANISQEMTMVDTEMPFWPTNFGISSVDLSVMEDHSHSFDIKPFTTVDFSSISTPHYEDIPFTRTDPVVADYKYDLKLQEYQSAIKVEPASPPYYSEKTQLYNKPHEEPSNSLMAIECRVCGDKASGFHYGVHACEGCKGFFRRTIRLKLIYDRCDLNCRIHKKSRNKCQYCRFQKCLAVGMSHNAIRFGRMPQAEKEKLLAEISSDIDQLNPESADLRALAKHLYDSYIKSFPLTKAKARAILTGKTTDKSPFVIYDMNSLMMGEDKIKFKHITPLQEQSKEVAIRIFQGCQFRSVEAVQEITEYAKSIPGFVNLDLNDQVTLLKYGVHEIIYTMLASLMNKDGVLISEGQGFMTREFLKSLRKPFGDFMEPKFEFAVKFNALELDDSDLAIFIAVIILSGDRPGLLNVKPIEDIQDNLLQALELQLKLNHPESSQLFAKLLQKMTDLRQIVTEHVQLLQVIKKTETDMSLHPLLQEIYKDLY
Agonist Androgen Response Element (ARE), AR (gene 367), sequence (P10275 whole entry, looked up): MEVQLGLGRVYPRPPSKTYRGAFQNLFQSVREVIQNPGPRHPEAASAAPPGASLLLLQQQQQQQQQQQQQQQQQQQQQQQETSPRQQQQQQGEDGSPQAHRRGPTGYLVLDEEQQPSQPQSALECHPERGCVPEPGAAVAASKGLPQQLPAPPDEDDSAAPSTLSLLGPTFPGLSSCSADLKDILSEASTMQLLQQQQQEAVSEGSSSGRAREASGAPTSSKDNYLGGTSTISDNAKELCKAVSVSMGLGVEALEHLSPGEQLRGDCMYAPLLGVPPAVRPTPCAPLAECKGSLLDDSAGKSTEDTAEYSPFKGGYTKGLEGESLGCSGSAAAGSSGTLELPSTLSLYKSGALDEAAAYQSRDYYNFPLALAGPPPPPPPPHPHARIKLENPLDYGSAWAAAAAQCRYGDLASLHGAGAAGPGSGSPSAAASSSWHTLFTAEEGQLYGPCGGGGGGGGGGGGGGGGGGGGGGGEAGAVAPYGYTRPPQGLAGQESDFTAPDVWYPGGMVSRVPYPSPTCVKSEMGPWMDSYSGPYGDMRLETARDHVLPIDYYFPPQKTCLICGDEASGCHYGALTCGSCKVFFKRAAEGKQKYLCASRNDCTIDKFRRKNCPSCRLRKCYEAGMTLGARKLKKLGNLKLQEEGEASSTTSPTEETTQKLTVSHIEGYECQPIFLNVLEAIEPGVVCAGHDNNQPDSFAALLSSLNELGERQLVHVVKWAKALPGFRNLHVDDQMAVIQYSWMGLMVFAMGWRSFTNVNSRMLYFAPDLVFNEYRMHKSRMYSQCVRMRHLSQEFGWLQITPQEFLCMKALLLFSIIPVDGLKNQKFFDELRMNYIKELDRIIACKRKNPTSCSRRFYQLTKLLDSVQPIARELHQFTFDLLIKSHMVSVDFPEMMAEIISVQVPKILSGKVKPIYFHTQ

CC1COc2ccccc2N1C(=O)C(Cl)Cl (configuration not stated)
active: [6] 25.2 µM | [7] 3.66 µM | [8] 9.46 µM | [9] 32.3 µM | [10] 10.4 µM
inactive: [1] | [2] | [3] | [4] | [5] | [11] | [12]

CCCCCCCCCCCCCOS(=O)(=O)O
active: [3] 78.4 µM
inactive: [13] | [1] | [4] | [5]

CCCC/C=C\CCCCCCCCCC=O
inactive: [1] | [14] | [3] | [4] | [5]

CC1(C)[C@@H]2CC[C@@]1(C)[C@H](O)C2
inactive: [1] | [3] | [15]

CCCCCC(CO)CCC (configuration not stated)
inactive: [1] | [3] | [15] | [4] | [5]

CCCCCCCCCCCCCCCC(=O)O
inactive: [1] | [3] | [15] | [4] | [5]

NCCNCCN
inactive: [1] | [15] | [4] | [5]

O=C1C(c2[nH]c3ccc(S(=O)(=O)O)cc3c2O)=Nc2ccc(S(=O)(=O)O)cc21
inactive: [1] | [3] | [15] | [4] | [5]

C=CC[N+](C)(C)CC=C
inactive: [1] | [3] | [15] | [4] | [5]

CCCCC[Si](OCC)(OCC)OCC
inactive: [1] | [3] | [4] | [5]

CC(C)CCCCCCCOC(=O)c1ccc(C(=O)OCCCCCCCC(C)C)c(C(=O)OCCCCCCCC(C)C)c1
inactive: [1] | [3] | [15] | [4] | [5]

CC(C)=CCC[C@](C)(O)[C@@H]1CC=C(C)CC1
inactive: [1] | [3] | [15] | [4] | [5]

CC(C)=CCCC(C)=CCCC(C)=CCO
inactive: [3] | [4] | [5]
active: [1] 12.8 µM | [7] 28.1 µM

C=CCOc1nc(OCC=C)nc(OCC=C)n1
inactive: [3] | [15] | [4] | [5] | [10]
active: [1] 25.5 µM | [6] 25.9 µM | [7] 38.6 µM | [8] 31.7 µM | [9] 29.3 µM

CCC(=O)/C=C/C1C(C)=CCCC1(C)C (configuration not stated)
active: [14] 50 µM | [16] 82.5 µM | [3] 78.4 µM
inactive: [1] | [15] | [4] | [5]

O=C(O)CCCCCCCC(=O)O
inactive: [1] | [15] | [4] | [5]

O=C(O)c1ccc([N+](=O)[O-])cc1
inactive: [1] | [16] | [3] | [6] | [7] | [8] | [9] | [10] | [17] | [18] | [19]

CCCCCOC(=O)CCC
inactive: [1] | [3] | [4] | [5]

C=O
inactive: [1] | [3] | [15] | [4] | [5]

NC(=O)Nc1ccc(Cl)cc1
active: [8] 27.6 µM
inactive: [1] | [2] | [15] | [4] | [5] | [6] | [7] | [9] | [10] | [11] | [12]

CCCCCCCCCCN
inactive: [1]
active: [3] 59.8 µM | [15] 78.2 µM

CC1=CC(=O)NS(=O)(=O)O1
inactive: [1] | [3] | [15] | [4] | [5]

O=C(Oc1ccccc1)c1ccc(O)cc1
inactive: [15] | [4] | [5]
active: [1] 4.86 µM

CCCCCCCCCCCCCCCCCC(=O)OCC(CC)CCCC (configuration not stated)
inactive: [1] | [3] | [15] | [4] | [5]

CCCCC(CC)COC(=O)/C=C\C(=O)OCC(CC)CCCC (configuration not stated)
active: [3] 7.85 µM | [15] 50 µM
inactive: [1] | [4] | [5]

CC(=O)OCCOC(C)=O
inactive: [1] | [2] | [15] | [4] | [5]

C=CC(C)(O)CCC=C(C)CCC=C(C)C (configuration not stated)
active: [14] 59.4 µM | [15] 50 µM
inactive: [1] | [3] | [5]

COc1c(Cl)c(Cl)c(Cl)c(Cl)c1Cl
inactive: [1] | [14] | [3]

OC1OC[C@@H](O)[C@H](O)[C@H]1O (some centres not stated)
inactive: [1] | [3] | [15] | [4] | [5]

O=C(Cl)c1cccc(C(=O)Cl)c1
inactive: [1] | [3] | [4] | [5]

CC(C)(C#N)c1cc(Cn2cncn2)cc(C(C)(C)C#N)c1
inactive: [1] | [14] | [15] | [4] | [5]

Cc1ccc(C(C)C)cc1O
inactive: [1]

CC1(C)C(=O)N(Br)C(=O)N1Cl
inactive: [1]
